Screening results (PubChem BioAssay)
Compounds with a hit are over-represented: about 11% of the library has one in this group of screens.
HPGD block – HPGD (human) dehydrogenase inhibition. P15428. purified HPGD, NADH fluorescence kinetic, PGE2 substrate. Potency, µM, usual class: inhibitors. actives 4.3% (n = 150,000). AID 894
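NADH formation kinetics: reaction with 30 uM PGE2 and 1 mM NAD+ (final), 20 nM enzyme, Tris-HCl pH 8 with Tween 20, after 15 min compound preincubation at room temperature. Fluorescence change, last versus first of five reads.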
ALOX12 inhib – inhibitors of human 12-lipoxygenase (ALOX12); P18054; purified 12-hLO, xylenol orange hydroperoxide absorbance; Potency, µM (top dose mostly 57.1 µM), usual class: inhibitors; actives 0.12% (n = 150,000); active = well fitted curve in the direction sought with a large enough effect; inconclusive = small, poorly fitted or top-dose-only effect, or another doubt; inactive = no such curve, though single readings can be large; an effect the other way counts as inactive or inconclusive; note: nearly all actives have a fitted effect of over 55% in size
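150 nM 12hLO, 25 mM Hepes pH 7.0 + 0.01% Triton X-100; cpd preinc 15 min RT; 40 uM arachidonic acid, 30 min RT; Fe-XO 30 min; A573/A405 ratio as read-out.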
ALDH1A1 inh – blocks purified human ALDH1A1 activity | AID 1030 | P00352 | Potency, µM (series often up to 75.3 µM), actives largely listed as inhibitors | actives 7.3% (n = 220,000) | Purified ALDH1A1, NADH fluorescence, propionaldehyde substrate
Target sequence (P00352 whole entry, looked up): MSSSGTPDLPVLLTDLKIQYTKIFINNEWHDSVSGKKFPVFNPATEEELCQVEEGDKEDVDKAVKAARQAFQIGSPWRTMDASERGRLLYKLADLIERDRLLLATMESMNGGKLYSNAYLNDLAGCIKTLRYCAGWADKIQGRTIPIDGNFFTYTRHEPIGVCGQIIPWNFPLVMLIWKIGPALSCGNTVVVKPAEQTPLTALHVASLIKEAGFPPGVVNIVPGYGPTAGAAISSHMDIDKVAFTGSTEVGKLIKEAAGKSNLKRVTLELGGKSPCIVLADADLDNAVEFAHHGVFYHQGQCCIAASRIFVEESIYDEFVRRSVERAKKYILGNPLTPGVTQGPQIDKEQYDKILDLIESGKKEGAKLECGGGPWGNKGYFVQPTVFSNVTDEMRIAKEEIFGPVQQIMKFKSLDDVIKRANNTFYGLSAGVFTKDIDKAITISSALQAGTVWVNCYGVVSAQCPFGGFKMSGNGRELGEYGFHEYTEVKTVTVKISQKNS
PNC inhibitor – perinucleolar compartment assembly inhibition | AID 2417 | actives 3.1% (n = 140,000) | PC3M PTB-GFP, PNC prevalence imaging, 16 h; active compounds read low | activity change (PNC), negative = inhibition, % at 10 µM;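 active = readout at or below -70, meaning at least 70% loss of cells showing the perinucleolar compartment, a nuclear body marking cancer cells; inconclusive = readout between -30 and a set limit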
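Read-out is percentage of cells bearing a perinucleolar compartment, from automated 20x imaging of fixed, Hoechst-stained PC3M PTB-GFP cells. Cells were seeded 4 h, then exposed 16 h to compound (23 nl of library stock) in duplicate plates.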
IMPase Li cell – cell-permeable IMPase inhibitors with lithium potentiation; CHO-M1 cells, IP1 TR-FRET (IP-One), carbachol + lithium; Potency, µM (titrated, usually from 59.4 µM), usual class: inhibitors; actives 0.35% (n = 210,000); AID 1457; active = well fitted curve in the direction sought with a large enough effect; inconclusive = small, poorly fitted or top-dose-only effect, or another doubt; inactive = no such curve, though single readings can be large; an effect the other way counts as inactive or inconclusive;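 note: IP1 builds up when IMPase is blocked and the TR-FRET signal falls; nearly all actives have a fitted effect of over 50% in size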
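IP1 accumulation measured by competitive TR-FRET in lysed CHO-M1 cells after 30 min compound exposure at 37C, with a small lithium addition to potentiate weak responses. Hill-equation AC50 from ratio and donor-channel data.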
IMPase inh – cell-permeable inhibitors of inositol monophosphatase (IMPase); P97697; CHO-M1 cells, IP1 accumulation, HTRF TR-FRET ratio; inhibition (IP1 accumulation), % at 46.1 µM; 120,000 tested, under 10 active; AID 901; active = well fitted curve in the direction sought with a large enough effect in the signal ratio, not every such curve was filed as active; inconclusive = small, poorly fitted or top-dose-only effect, or a change in a side signal; inactive = no such curve, though single readings can be large or run the other way; the % refers to the signal ratio;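 note: cells stimulated with carbachol in lithium chloride buffer; higher means more IMPase inhibition seen as more IP1 and lower FRET ratio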
Target sequence (P97697 whole entry, looked up): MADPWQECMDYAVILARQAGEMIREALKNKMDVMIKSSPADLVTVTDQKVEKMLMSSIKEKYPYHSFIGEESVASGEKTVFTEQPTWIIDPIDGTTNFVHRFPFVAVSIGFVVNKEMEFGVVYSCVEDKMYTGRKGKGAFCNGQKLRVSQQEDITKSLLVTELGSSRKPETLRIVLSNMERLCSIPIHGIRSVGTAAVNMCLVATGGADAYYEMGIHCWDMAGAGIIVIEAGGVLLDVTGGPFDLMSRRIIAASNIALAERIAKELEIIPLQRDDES
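The IP-One HTRF competitive assay in carbachol-stimulated CHO-M1 cells quantifies cellular IP1. Compounds spanned up to 46 uM final, and activity is expressed as AC50 from concentration-response fits of the ratio and donor data.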
Of the large screens only hits and unclear results are named; the others gave an inactive call. Unless noted, calls come from the whole dose curve; as a rule, active = well fitted inhibition curve with a large enough effect (not every such curve was filed as active); inconclusive = small, poorly fitted or top-dose-only effect, or another doubt; inactive = no such curve, though single readings can be large or run the other way.

COCC(=O)N1CCC2(CCN(Cc3ccccc3)CC2)CC1	none (no result: PNC inhibitor, IMPase inh)
Cc1[nH]nc2c1C(c1cccnc1)N(c1ccc(Br)cc1)C2=O (configuration not stated)	PNC inhibitor -83
CC(C)[C@@H](CC(=O)N[C@@H]1CCNC[C@H]1C(=O)N[C@H](CC(=O)N[C@@H](CCC(=O)O)CC(=O)O)Cc1c[nH]c2ccccc12)NC(=O)C[C@H](Cc1ccccc1)NC(=O)[C@@H]1CNCC[C@H]1N	none (no result: PNC inhibitor, IMPase inh)
CC(C)OC(=O)CC(=O)CSc1nc(-c2ccc(F)cc2)cc(-c2ccccc2)c1C#N	HPGD block inconclusive, ALDH1A1 inh inconclusive
Cc1cc(=O)c2cccc(Br)c2[nH]1	PNC inhibitor -100.0
COC(=O)c1c(C)oc2c1cc(NS(=O)(=O)c1cccs1)c1ccccc12	ALDH1A1 inh 7.94µM
COc1ccc(COC(=O)N/N=C2/C[C@@H](O)[C@@H](O)[C@@H]3[C@H]4C(=O)N(c5ccc(F)cc5F)C(=O)[C@@H]4CC[C@H]23)cc1	none (no result: HPGD block, ALOX12 inhib, PNC inhibitor, IMPase Li cell, IMPase inh)
Cn1c(=O)cc(SCC(=O)N2CCCC2)c2ccccc21	HPGD block 16µM, ALDH1A1 inh inconclusive, PNC inhibitor -89
CCOc1ccc(N2C(=O)CC(Sc3ccccc3C(=O)O)C2=O)c([N+](=O)[O-])c1 (configuration not stated)	ALDH1A1 inh 1µM (no result: HPGD block, ALOX12 inhib, PNC inhibitor, IMPase inh)
CCC(C)Nc1nc(Cl)nc(N(C#N)CN2C(=O)c3ccccc3S2(=O)=O)n1 (configuration not stated)	ALDH1A1 inh 13µM (no result: HPGD block, ALOX12 inhib, PNC inhibitor, IMPase inh)
CCOC(=O)/C(C)=N/NC(C)=O	none (no result: ALOX12 inhib, PNC inhibitor, IMPase inh)
CCOc1ccccc1Nc1nc2ccccc2nc1NS(=O)(=O)c1ccc(Cl)cc1	none (no result: HPGD block, ALOX12 inhib, ALDH1A1 inh, PNC inhibitor, IMPase Li cell)
COC(=O)c1cc(=O)n(CCc2ccccc2)c(=Nc2ccc(F)cc2)s1	PNC inhibitor -83
N#CC1=C(N)SC(N)=C(C#N)C1CCc1ccccc1	HPGD block 14µM, ALDH1A1 inh inconclusive
C/C=C/COC(=O)c1[nH]c2c(c1C)C(=O)CC(c1ccco1)C2 (configuration not stated)	ALDH1A1 inh inconclusive, PNC inhibitor -102
Cc1ccc(C)c(Cn2cnc3c(cnn3C(C)(C)C)c2=O)c1	HPGD block 22µM, ALDH1A1 inh inconclusive
COc1ccc(CCNC(=O)c2ccc(CNS(=O)(=O)c3ccccc3)cc2)cc1OC	ALDH1A1 inh 2.51µM (no result: IMPase inh)
C[C@@H](c1ccccc1)N1C(=O)[C@H]2[C@H]3[C@H](O)[C@H](O)C/C(=N/NC(=O)OCc4ccccc4)[C@H]3CC[C@@H]2C1=O	none (no result: HPGD block, ALOX12 inhib, PNC inhibitor, IMPase Li cell, IMPase inh)
CCN1C(=O)CC(Sc2ccccc2C(=O)O)C1=O (configuration not stated)	PNC inhibitor inconclusive
CCC1=C2CC[C@H]3C(=O)N(CC)C(=O)[C@H]3[C@H]2[C@@]2(Cc3ccccc3)C(=O)N(CC3CC3)C(=O)N2C1=O	none (no result: PNC inhibitor, IMPase inh)
N#Cc1c(NC(=O)COC(=O)c2ccc(S(=O)(=O)N3CCCC3)cc2)sc2c1CCCCC2	ALDH1A1 inh 10µM (no result: HPGD block, IMPase Li cell)
CCOC(=O)c1sc(=S)n(-c2ccc(Cl)cc2)c1SC	none
CCOC(=O)C1(Cc2ccc(OC)cc2)CCN(C(=O)c2sc(C)nc2C)CC1	ALDH1A1 inh inconclusive (no result: HPGD block, ALOX12 inhib, PNC inhibitor, IMPase inh)
O=C1N/C(=N/Nc2ccccc2)S/C1=C\c1ccccc1	HPGD block 10µM, ALOX12 inhib inconclusive, ALDH1A1 inh 5.62µM
Cc1cccc(Nc2nnc(SCC(=O)NCc3cccs3)s2)c1C	none (no result: IMPase inh)
Cn1c2ccccc2c2c(C(=O)N3CCN(c4ccccc4)CC3)cn(C3CCCC3)c(=O)c21	HPGD block inconclusive, ALDH1A1 inh inconclusive, PNC inhibitor -113.4
CC(C)=CCC/C(C)=C/CO	none (no result: PNC inhibitor, IMPase inh)
Cc1ccc2c(c1)NC(=O)C(CC(=O)NCc1ccc(F)cc1)O2 (configuration not stated)	none
Cc1cccc(NC(=S)NC(=O)CCc2ccccc2)c1	ALDH1A1 inh inconclusive
COC(OC)c1nc(SCC(=O)Nc2cccc(Cl)c2)ncc1C(=O)O	ALDH1A1 inh 28µM (no result: HPGD block, ALOX12 inhib, PNC inhibitor, IMPase Li cell, IMPase inh)
N#CC1=C(N)SC(N)=C(C#N)C1c1c(Cl)cccc1Cl	HPGD block inconclusive, ALDH1A1 inh 22µM, PNC inhibitor inconclusive, IMPase Li cell inconclusive
CCCc1cc(C(N)=O)c(NC(=O)C2CCCO2)s1 (configuration not stated)	HPGD block inconclusive, ALDH1A1 inh 14µM
COc1ccccc1OCC(=O)Nn1c(=S)[nH]c2ncccc2c1=O	none
CCc1nnc(NC(=O)CSc2ccc(-c3cccs3)nn2)s1	IMPase Li cell 4µM (no result: HPGD block, ALOX12 inhib, PNC inhibitor, IMPase inh)
C#CCN1C(=O)C(O)(CC(=O)c2ccc(OC)c(OC)c2)c2ccccc21 (configuration not stated)	ALDH1A1 inh 0.35µM, PNC inhibitor inconclusive
O=c1c2ccccc2c(C=NC2CCN(Cc3ccccc3)CC2)c(O)n1Cc1ccc2c(c1)OCO2	none (no result: HPGD block, ALOX12 inhib, PNC inhibitor, IMPase inh)
NNC(=O)c1cccc(COc2ccc3c(c2)CCC3)c1	HPGD block 20µM (no result: IMPase inh)
CCc1cccc(CC)c1-n1c(SCC(=O)c2c(N)n(C)c(=O)n(C)c2=O)nnc1-c1cccnc1	PNC inhibitor -134, IMPase Li cell inconclusive (no result: IMPase inh)
CCOc1ccc(OCCSc2nnnn2C2CCCCC2)cc1	ALDH1A1 inh 16µM
CCOC(=O)c1sc(NC(=O)c2cccc(S(=O)(=O)N(CC)CC)c2)cc1C	none
O=C(N/N=C/c1ccc(F)cc1)c1ccccc1	none (no result: HPGD block, ALOX12 inhib, PNC inhibitor, IMPase inh)
O=C1CC(NCC2CCCO2)C(=O)N1c1ccc(Cl)cc1 (configuration not stated)	ALDH1A1 inh inconclusive (no result: HPGD block, ALOX12 inhib, PNC inhibitor, IMPase inh)
c1ccc2c(c1)CC1(CCCCC1)n1nnnc1-2	ALDH1A1 inh 13µM, PNC inhibitor inconclusive
CC(=O)c1ccc(NC(=O)OCCN2CCN(Cc3ccccc3)CCC2=O)cc1	none (no result: PNC inhibitor, IMPase inh)
COc1cccc(CNC(=O)C2CCC(CNS(=O)(=O)c3cccc4nsnc34)CC2)c1 (configuration not stated)	ALDH1A1 inh 20µM, PNC inhibitor -106
Cc1c(NC(=O)CN2C(=O)NC3(CCC(C)CC3)C2=O)c(=O)n(-c2ccccc2)n1C (configuration not stated)	none (no result: HPGD block, ALOX12 inhib, PNC inhibitor, IMPase inh)
CO/C=C\C=C/c1nnn(-c2ccc(Cl)cc2)n1	ALDH1A1 inh 25µM, PNC inhibitor -94 (no result: IMPase inh)
C=CCOCCN1C(=O)C2C3C=CC(C2C1=O)C1C2C(=O)N(CCOCC=C)C(=O)C2C31 (configuration not stated)	ALDH1A1 inh 14.1µM (no result: HPGD block, ALOX12 inhib, PNC inhibitor, IMPase inh)
CC(C)OCCCN1CN(S(=O)(=O)c2ccc(Cl)cc2)c2nc3ccccc3nc21	ALDH1A1 inh 28µM
CC(=O)N1CCc2cc(C(=O)CN3CCCN(Cc4ccc(F)cc4)C3)ccc21	ALDH1A1 inh inconclusive
